RTF Ca sens act: cardiac RTF calcium sensitization; activation, % at 7.2 µM; hit rate 0.24% among 340,000; IANBD-labeled TnC RTF fluorescence at EC20 calcium; 0% EC20 calcium, 100% full calcium;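 active = activation above the mean over all tested compounds plus 3 SD, cut at about 30% in these data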;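 also: rise in fluorescence read as greater calcium sensitivity of cardiac thin filaments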
Keap1 Nrf2 FP: Keap1-Nrf2 (human) interaction inhibition. hit rate 0.15% among 340,000. AID 504523. Keap1 Kelch-Nrf2 peptide fluorescence polarization, 1536-well. inhibition, % at 9.4 µM. Q14145; in the data active = inhibition above about 12%;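 also: human Keap1 Kelch domain with fluorescein labeled Nrf2 9mer peptide probe; 0% = neutral control wells and 100% = peptide positive control; higher means more block of Keap1 binding to Nrf2 peptide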
C-LANA FP: inhibitors of KSHV LANA C-terminal domain DNA binding; MBP-C-LANA/FAM-LBS DNA binding, fluorescence polarization; AID 504423; hit rate 0.078% among 340,000; inhibition, % at 9 µM;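 active = highest replicate inhibition at or above 60% at 9 µM, even if other replicates fall short; inactive = all replicates below 60% inhibition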;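 also: 0% = neutral control wells and 100% = 4 µM acridine orange control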
LANA-H2B inh: blocks KSHV LANA binding to histone H2A/H2B; inhibition, % (no concentration beside the values); cell-free LANA-H2A/H2B peptide, fluorescence polarization; hit rate 0.6% among 320,000; Q9QR71; AID 2629; in the data active = inhibition mostly above about 10%, no sharp cut-off; inactive = mostly below about 6.7%
Cardiac RTF inh: cardiac RTF calcium desensitization | P19429+P45379 | IANBD-labeled cardiac RTF, Ca2+ fluorescence | inhibition, % at 7.15 µM | hit rate 0.12% among 340,000;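 active = inhibition above the mean inhibition of all tested compounds plus 3 SD, cut at about 17% in these data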;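 also: assay run at fixed EC70 calcium of 1.6 mM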
E coli Lon inh: E. coli protease La inhibition; P0A9M0; purified E. coli Lon protease, fluorescence polarization; inhibition, % at 7.94 µM; hit rate 0.42% among 360,000; in the data active = inhibition above about 13%, passing the limit was not always enough;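 also: 0% = enzyme with probe and DMSO and 100% = no enzyme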
Target sequence (P0A9M0 whole entry, looked up): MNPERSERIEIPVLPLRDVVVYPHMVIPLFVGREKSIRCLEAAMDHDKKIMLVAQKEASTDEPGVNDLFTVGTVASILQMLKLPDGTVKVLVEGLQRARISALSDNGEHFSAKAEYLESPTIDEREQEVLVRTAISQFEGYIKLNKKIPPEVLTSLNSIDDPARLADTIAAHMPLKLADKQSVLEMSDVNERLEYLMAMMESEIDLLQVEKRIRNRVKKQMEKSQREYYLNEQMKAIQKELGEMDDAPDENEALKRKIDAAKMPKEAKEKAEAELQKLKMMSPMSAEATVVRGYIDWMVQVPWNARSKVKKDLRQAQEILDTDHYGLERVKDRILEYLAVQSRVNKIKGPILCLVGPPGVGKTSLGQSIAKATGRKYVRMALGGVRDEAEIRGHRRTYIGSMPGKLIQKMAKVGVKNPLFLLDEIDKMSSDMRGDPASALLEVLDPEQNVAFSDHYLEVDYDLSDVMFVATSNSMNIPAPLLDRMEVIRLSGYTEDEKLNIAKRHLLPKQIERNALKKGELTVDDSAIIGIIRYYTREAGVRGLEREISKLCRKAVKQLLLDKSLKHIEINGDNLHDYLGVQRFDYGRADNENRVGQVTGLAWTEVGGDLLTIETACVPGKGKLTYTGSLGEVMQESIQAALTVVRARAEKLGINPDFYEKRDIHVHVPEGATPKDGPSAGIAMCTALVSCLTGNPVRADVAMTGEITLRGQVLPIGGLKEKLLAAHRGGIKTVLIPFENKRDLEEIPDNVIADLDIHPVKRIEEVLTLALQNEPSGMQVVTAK
E coli Lon conf: E. coli Lon inhibition confirmation. inhibition, % at 7.94 µM. hit rate 31% among 1,400. purified E. coli Lon, fluorescence polarization. shares compounds with E coli Lon inh; in the data active = inhibition above about 16%;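 also: 0% = enzyme with probe and DMSO and 100% = no enzyme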
* hit, by the source's call; x = not tested or not shown. Rows were chosen to be rich in hits. Some 1.3% of all compounds tested hit in one or more screens of this group.

SMILES | RTF Ca sens act | Keap1 Nrf2 FP | C-LANA FP | LANA-H2B inh | Cardiac RTF inh | E coli Lon inh | E coli Lon conf
COc1ccc(/C=N/N2CCN(C)CC2)c(OC)c1OC | 3 | -4 | -1 | -1 | -2 | 20* | -8
Nc1ccccc1N=Nc1ccccc1N | -4 | -1 | 3 | -4 | -19 | 49* | 40*
COc1cc(OC)cc(C(=O)NCCCN2CCN(CCCNC(=O)c3cc(OC)cc(OC)c3)CC2)c1 | 5 | -1 | -1 | 3 | -3 | -4 | x
N#C/C(=C(/O)c1cccs1)c1nc2ccccc2[nH]1 | -1 | 0 | 0 | -4 | -9 | 16* | -8
c1c2c(cc3sc(N4CCOCC4)nc13)OCCO2 | 7 | 1 | 1 | 3 | -4 | 4 | x
Cc1nn(C)c(Cl)c1CN1CCC(CO)(CCOc2ccccc2)CC1 | -1 | 0 | -4 | 1 | 3 | -6 | x
CCOC(=O)c1[nH]cnc1N=Nc1c(O)ccc2ccccc12 | 4 | 6 | 2 | -4 | -3 | 44* | 76*
CN(C(=O)C(=O)c1cn(CC(=O)N2CCCC2)c2ccccc12)C1CCCCC1 | -2 | 0 | 1 | 4 | -3 | 39* | -12
Cc1cccc(NC(=O)c2cccc(NC3=NC4CS(=O)(=O)CC4S3)c2)c1 (stereo unspecified) | -4 | -5 | 0 | 0 | 1 | -3 | x
Cc1ccc(S(=O)(=O)N2CCCC(C(=O)NCCC(C)C)C2)cc1 (stereo unspecified) | 4 | -2 | -1 | 1 | -3 | -2 | x
O=C(O)c1cccc(N/N=C/c2ccc(OC(F)(F)F)cc2)c1 | -2 | 3 | 1 | 2 | 1 | -4 | x
Cc1nc(N2CCOCC2)sc1C=O | 4 | 0 | -2 | 2 | -12 | 20* | -6
Cc1ccc(CNC(=O)c2cc(C3CC3)nc3c2cnn3C(C)C)cc1 | -2 | 0 | 0 | 9 | -1 | -2 | x
NC(=O)c1c(NC(=O)CSc2nnc(Cc3ccccc3)n2Cc2ccco2)sc2c1CCC2 | 6 | 2 | 0 | -3 | -5 | 22* | -6
NC(=O)c1c(NC(=O)c2c(F)cccc2F)sc2c1CCN(Cc1ccccc1)C2 | 0 | -20 | 9 | -5 | -7 | -48 | x
Cc1ccc(-c2ccccc2NC(=O)CS(=O)CC(=O)Nc2ccc(C)c(Cl)c2)o1 (stereo unspecified) | 4 | 3 | 2 | -2 | 1 | 114* | 16*
CC1CCCN(C(=O)C(=O)c2cn(CC(=O)N3CCCCCC3)c3ccccc23)C1 (stereo unspecified) | 1 | 2 | 2 | 3 | -1 | 21* | 10
O=C(CCC(=O)N1CCOc2ccccc21)NC1CCCCCC1 | 2 | -1 | 0 | 4 | -5 | -4 | x
CN1N=C(N)c2cn(C3OC(COP(=O)(O)O)C(O)C3O)c3ncnc1c23 (stereo unspecified) | -1 | -2 | 2 | x | 1 | 12 | x
CC(=O)Nc1ccc(Nc2c3c4c(cccc4n(C)c2=O)C(=O)c2ccccc2-3)cc1 | 178* | 3 | 2 | 22 | -142 | 148* | 178*
CCN(CC(=O)N1CCC(C(N)=O)CC1)S(=O)(=O)c1ccc(Cl)cc1 | 5 | -7 | 2 | 4 | -3 | 15 | x
